According to PubChem BioAssay AID485297 (National Center for Advancing Translational Sciences (NCATS), 2010):
The whole screen tested about 320,000 compounds, of which about 9,100 (2.8%) were called active. Another 3% or so got no clear call; they are omitted. Calls follow the shape of the dose curve; as a rule, active = well fitted activation curve with a large enough effect; inconclusive = small, poorly fitted or top-dose-only effect; inactive = no such curve, though single readings can be large or run the other way. Only a selection was taken, and actives are over-represented in it overall.

Assay: qHTS Assay for Rab9 Promoter Activators; also: nearly all actives have a fitted effect of over 60% in size; as to activation, negative = inhibition: % of control where 0% means no effect
Details: Huh7 Rab9 promoter-luciferase reporter, luminescence, 24 h; series mostly up to 9.22 µM; activation, negative = inhibition: at the top concentration
Summary of the method: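 Rab9 promoter-driven luciferase in stably transfected Huh7 cells; 1500 cells/well rested 2 h, exposed to compound in DMSO for 24 h at 37 °C, 5% CO2. Luminescence read 10 min after adding luciferase reagent at ambient temperature.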
Potency is read from the fitted curve at half-maximal effect.

activation, negative = inhibition, inactive:
S=C(Nc1cccnc1)Nc1ccccn1 -1.03% [at 1.84 µM]
CCN1/C(=C/c2ccc3ccc(C)cc3[n+]2CC)Sc2ccccc21 -22.4%
CC1CCCC(NC(=O)c2cc(-c3ccncc3)nc3ccccc23)C1C (configuration not stated) 13.4%
CC(=O)Nc1ccc(NC(=O)CSc2nnnn2C2CCCCC2)cc1 -1.4%
CCC(=O)c1ccc(OCC(=O)N(CC)CC2COc3ccccc3O2)cc1 (configuration not stated) -2.01%
COc1ccc(-c2nnc3ccc(SCc4ccccc4)nn23)cc1 -1.55%
O=C(COC(=O)CNC(=O)C1CCCCC1)NCc1ccccc1 0.266%
CCOc1ccc2nc(N(CCN(C)C)C(=O)c3ccc4ccccc4c3)sc2c1 0.0921%
COc1ccccc1CNC(=O)CCCN1C(=O)NC2(CCCC2)C1=O -12.7%
O=C(CSc1nc2[nH]c(=O)[nH]c(=O)c2s1)Nc1cccc(F)c1 1.4%
COc1cccc(CC(=O)Nc2ccc(-c3csc(C)n3)cc2)c1 4.45%
C=CCn1c(=NC(=O)c2ccc(S(=O)(=O)N3CCCC3)cc2)sc2cc(NC(C)=O)ccc21 -11.8%
O=C(O)c1ccc2c(c1)C(=O)N(c1ccc(/C=C/C(=O)c3ccccc3)cc1)C2=O 21.8%
O=C(C1Cc2ccccc2CN1C(=O)c1ccco1)N1CCN(c2ccccc2)CC1 (configuration not stated) -0.202%
CN(CCc1ccccn1)C1CCCN(S(=O)(=O)c2ccccc2Cl)C1 (configuration not stated) 5.86%
Cc1cc(C)cc(NC(=O)C(c2ccccc2)N2CCN(CC(=O)N3CCCC3)CC2)c1 (configuration not stated) -6.26%
CCCc1nc2oc3c(=O)[nH]cnc3c2c2c1COC(C)(C)C2 -1.12%
C=CCn1c(Oc2ccc(C(=O)OC)cc2)nc2c1c(=O)n(C)c(=O)n2C -9.97%
O=S(=O)(NC1CCN(S(=O)(=O)c2ccc3c(c2)OCCO3)CC1)c1c(F)cccc1F 0.297%
COc1ccc(CCNC(=O)COC(=O)C2CC2C)cc1 (configuration not stated) -2.84%
CCOC(=O)C(C)N(c1ccccc1Cl)S(C)(=O)=O (configuration not stated) -1.61%
CC(C)N(Cc1nc(-c2ccc3c(c2)OCO3)no1)CC1CCC(=O)N1 (configuration not stated) -1.11%
Cc1ccc(C(=O)/C=C/Nc2ccc(S(=O)(=O)Nc3onc(C)c3C)cc2)cc1 2.91%
COC(=O)C1CCN(C(=O)c2cc(=O)[nH]c3ccccc23)CC1 -3.49%
Cc1cccc(C(=O)O)c1[N+](=O)[O-] -4.76%
O=C1COc2ccc(C(=O)CSc3ccc(Br)cc3)cc2N1 7.8%
CC(C(=O)NC1CCCC1)N1CCN(S(=O)(=O)c2ccccc2Cl)CC1 (configuration not stated) -5%
COc1ccc(Cc2nc3ccc(C(=O)NCC4CCOCC4)cc3o2)cc1OC 24.7%
Cc1ccc(S(=O)(=O)NCCC(=O)NCc2ccc(Cl)cc2)cc1C -1.24%
NNC(=O)c1cccc(COCC(F)(F)C(F)F)c1 2.34%
CN(C)CCn1c(=S)[nH]c2ccc(Cl)cc2c1=O 2.67%
COc1ccc(OC)c(/C=N/NC(=O)c2ccc[n+](CC(=O)c3ccccc3)c2)c1 10.5%
O=C(Nc1ccc(S(=O)(=O)N2CCCC2)cc1Cl)C1=COCCO1 2.73%
CS(=O)(=O)Nc1ccccc1C(=O)OCC(=O)NC1CC1 -1.03%
CCN(CC(=O)Nc1ccc(OC)cc1)C(=O)CSCc1ccc(C)cc1 -5.85%
O=S(=O)(c1ccc(SCc2ccc(Br)cc2)nc1)N1CCOCC1 -2.87%
CN(C(=O)CSc1nnc(-c2ccc3c(c2)OCO3)o1)C1CCS(=O)(=O)C1 (configuration not stated) -4.13%
O=c1c(Cl)c(NC2CC2)cnn1-c1ccccc1 12.3%
CCCCc1nc2cc(C(=O)NCCc3cnn(C)c3)ccc2o1 21.1%
O=C(CCN1c2ccccc2Sc2ccccc21)Nc1ccccc1 -4%
Nc1ccc(-n2nncc2-c2ccco2)cc1 -10.6%
CCn1nc(C(=O)Nc2ccc(N3CCOCC3)cc2)c2ccccc2c1=O 1.14%
CCCCN(Cc1ccccc1)C(=O)C1CCN(Cc2sccc2C)CC1 -0.806%
CSCCC(NC(=O)c1ccco1)C(=O)NCCc1ccc(F)cc1 (configuration not stated) 8.75%
COc1cccc(-c2nnc(SCCOc3ccc4c(C)cc(=O)oc4c3)o2)c1 0.56%
COC(=O)C1=C(C)NC(=S)NC1c1ccc(OCC(=O)N2CC(C)OC(C)C2)c(OC)c1 (configuration not stated) -3.17%
O=C(CN1CCN(c2ccccc2O)CC1)NC(=O)NCc1ccccc1 0.0733%
O=c1cc(Cn2nnc(-c3ccc(Cl)cc3)n2)nc2sccn12 1.42%
CCCCn1c(N)c(N(CCC(C)C)C(=O)COC(=O)c2cccnc2OCC)c(=O)[nH]c1=O -0.914%
Cc1cccc(C)c1NC(=O)CNC(=O)c1ccc2c(c1)OCCO2 1.78%
O=C(CNC(=O)c1ccccc1Br)NNC(=O)c1cccs1 -0.728%
CN(C)c1nc(-c2cccnc2)nc(-c2ccc(Cl)cc2)c1C#N 3.11%
Cn1sc(NC(=O)c2ccccc2)nc1=O 16.5%
CCOc1ccc(NC(=S)N2CCC(NC(=O)c3ccccc3)CC2)cc1 1.98%
CN1CCC(N(C)S(=O)(=O)c2ccc(NC(=O)c3cccc(C#N)c3)cc2)CC1 -3.53%

Potency, active:
O=C(COc1ccc2oc3c(c2c1)CCCC3)Nc1ccccn1 1580 nM
CC(=O)Nc1cccc(-c2csc(Nc3cccc(C)n3)n2)c1 1580 nM
c1ccc(-n2ncc3c(N4CCCC4)ncnc32)cc1 501 nM
Cc1ccc2nc(-c3ccc(Br)cc3)cn2c1 316 nM
Nc1ncc(-c2cc3ccccc3oc2=O)s1 1120 nM
O=C(N/N=C/C=C/c1ccco1)c1cccs1 4470 nM
Nc1[nH][nH]c(=O)c1N=Nc1ccc2c(c1)OCO2 3550 nM
COC(=O)CNS(=O)(=O)c1ccc(Cc2ccc(S(=O)(=O)NCC(=O)OC)cc2)cc1 1260 nM
COc1ccc(/C=N/Nc2ccccc2C(=O)O)cc1 89.1 nM
CCCOc1ccc(C(=O)NCCc2ccccc2)cc1 447 nM
Cc1cc(OCc2cc(C(=O)NCc3cc(C(C)C)no3)no2)cc(C)c1Cl 1000 nM
COc1cc2ccccc2cc1C(=O)Nc1nc(C)c(C(C)=O)s1 3980 nM
